From ChEMBL document CHEMBL4513216, “Probing the Open Global Health Chemical Diversity Library for Multistage-Active Starting Points for Next-Generation Antimalarials” (ACS Infect Dis, 2020)
The whole screen tested about 69,000 compounds, of which about 8,600 (12%) showed an effect of 50% or more. Shown is part of a subset that was picked to be rich in strong results.

These compounds were tested on Plasmodium berghei (assay: Screen against P. berghei liver stage (PbLuc), transformed with Luciferase, at 10uM). Conditions: tested at 10 uM.
Format: functional, HepG2
Work on `CN(C)CCN1C(=O)CO[C@@H]2CN(c3ncc(F)cn3)C[C@H]21` yielded an INHIBITION of 17.2%.
`Cc1nn(C)cc1Cn1c(=O)cnc2ccccc21` gave an INHIBITION of 43.4%.
`O=C(CCn1ccc2ccccc21)N1CCC(Nc2cccnn2)CC1` gave an INHIBITION of -35.2%.
`Cc1cccnc1NC(=O)NCc1cccnc1OC(C)C` showed an INHIBITION of 19.4%.
Compound `CN(C)C(=O)CN1CCC2(CCN(CC3CC3)CC2)C1=O` has an INHIBITION of 28.4%.
For `CN(C)C(=O)Cn1c2c(ccc1=O)CCN(Cc1cnn(C)c1)CC2`, the INHIBITION was 52.4%.
`Cc1cc(-c2nn(C)c(Cl)c2CN2CCCCC(N)C2)no1` (stereo unspecified) gave an INHIBITION of 48.5%.
`NC(=O)c1cccc(C(=O)N2CCCC(n3ccnc3)C2)c1` (stereo unspecified) gave an INHIBITION of -31.5%.
Work on `CCc1cc(N[C@@H]2CC[C@@H](N)C2)n2nc(C)c(C)c2n1` yielded an INHIBITION of -42.8%.
For `O=C1Nc2ccccc2C12CCCN(Cc1ccncc1)C2` (stereo unspecified), the INHIBITION was 16.6%.
For `Cc1cnn(CC(C)NCc2nc(-c3ccsc3)oc2C)c1` (stereo unspecified), the INHIBITION was -7.31%.
In the case of `Cn1cc(C(=O)Nc2cccc(F)c2)ccc1=O`, the INHIBITION is reported as 42.6%.
With `Cc1nc(-c2noc3ccc(C(=O)NCCN(C)C)cc23)co1` the INHIBITION was 8.31%.
`O=C(Cc1ccc2c(c1)CCC2)NCCNc1cnccn1` was tested, and the INHIBITION was 8.64%.
With `CC1COCCN1Cc1noc(C(C)(C)C)n1` (stereo unspecified) the INHIBITION was 38.7%.
In the case of `COc1ccc(CN2CC[C@@H]3CN(S(C)(=O)=O)CCO[C@@H]3C2)cc1`, the INHIBITION is reported as -0.804%.
Compound `COc1ccccc1NC(=O)NC1(c2noc(CN(C)C)n2)CCCC1` has an INHIBITION of 48.1%.
Compound `Cc1ccc(NC(=O)[C@@H]2C[C@H](C(=O)O)CN(Cc3sccc3C)C2)cn1` has an INHIBITION of 29.4%.
`COCCOc1ccc(NC(=O)C2CC(=O)N(C3CC3)C2)cn1` (stereo unspecified) was tested, and the INHIBITION was 4.71%.
Compound `Cc1cc(C)cc(C(=O)NCc2ncnn2C)c1` has an INHIBITION of 57.2%.
`CC(C)c1cc(C2CCN(C(=O)Cn3cnnn3)CC2)[nH]n1` was tested, and the INHIBITION was 35.1%.
`Clc1ccccc1CN1CCc2nc(C3CCCNC3)ncc2C1` (stereo unspecified) gave an INHIBITION of 6.32%.
Work on `Cc1noc([C@H]2CC[C@@H]3[C@@H](CCN3S(=O)(=O)C3CC3)O2)n1` yielded an INHIBITION of -6.23%.
`COc1cccc(-n2nnc(C(=O)N3CCN(C)CC3C)c2C)c1` (stereo unspecified) gave an INHIBITION of 68.3%.
Compound `CCOCc1ccc(CNC2=NCCCN2)cc1` has an INHIBITION of 47.1%.
`CNC(=O)[C@@H]1CC[C@@H]2[C@@H](CCN2Cc2cn(C)c3ccccc23)O1` was tested, and the INHIBITION was -20.1%.
`CCCNC(=O)C1CCN(CC(O)c2ccc(C(F)(F)F)cc2)CC1` (stereo unspecified) showed an INHIBITION of 51.6%.
Compound `Cc1cc2ncc(CN(C)C)c(C3CCN(C)CC3)n2n1` has an INHIBITION of 16.771%.
Compound `CCOC(=O)c1ccc(N2CCN(Cc3c(C)nn(C)c3Cl)CC2)nc1` has an INHIBITION of 74.9%.
`CCOC(=O)N1CCN(C(=O)C(CC)n2cccn2)CC1` (stereo unspecified) showed an INHIBITION of 31.2%.
`Cc1nc(CNCc2cccnc2Oc2ccc(C)c(F)c2F)c[nH]1` was tested, and the INHIBITION was 75.3%.
`C[C@@H]1CN(Cc2cccc(F)c2)C[C@]12CCN(Cc1cccnc1)C2=O` gave an INHIBITION of -13.4%.
Work on `O=C(O)c1cc2c(nc1-c1ccsc1)CCN(C1CCOC1)CC2` (stereo unspecified) yielded an INHIBITION of 11.3%.
`COc1ccc(CNC2CCc3ncnn3C2)cc1OCCCC#N` (stereo unspecified) was tested, and the INHIBITION was 28.7%.
`COc1ccc(COCC(O)CNC(=O)c2cccc(OC)c2)cc1` (stereo unspecified) gave an INHIBITION of 23.5%.
With `Cc1noc(C)c1C(=O)N1CC[C@]2(C[C@@H](OCc3cccnc3)CO2)C1` the INHIBITION was 10.1%.
For `CSc1cccc(CN(C)C(=O)Cn2ncc(N3CCCC3)cc2=O)c1`, the INHIBITION was 25.1%.
`COc1cc(F)cc(NC(=O)NCc2cccc(N(C)C)n2)c1` gave an INHIBITION of 55.3%.
Compound `CN(C)Cc1nc2c(o1)CN(S(=O)(=O)c1cccs1)C2` has an INHIBITION of 34%.
Compound `COc1ncc(CN2C[C@@H]3CC[C@@](O)(c4ccc(C)cn4)[C@@H]3C2)cn1` has an INHIBITION of 41.2%.
Compound `Cc1nc2c(c(NCc3cc4ccccc4s3)n1)CCNCC2` has an INHIBITION of 46.1%.
`O=C1N(Cc2ccc(F)c(F)c2)CCCC12CCN(C1CCCC1)C2` (stereo unspecified) gave an INHIBITION of 37.4%.
In the case of `O=C(CN1C(=O)CCNC1=O)N1CCC(c2ccc(F)cc2)C1` (stereo unspecified), the INHIBITION is reported as 33.4%.
In the case of `Cc1ccc(OCc2nc(CNCC3CN(C)CCO3)cs2)cc1` (stereo unspecified), the INHIBITION is reported as -45.6%.
In the case of `O=C(c1ccsc1)N1CCC2(CC1)COCCN(Cc1ccncc1)C2`, the INHIBITION is reported as 25.2%.
In the case of `CN(C)CC(=O)N1CCN(CC(O)c2ccc(F)cc2)CC1` (stereo unspecified), the INHIBITION is reported as -11.4%.
`Cc1cc(C(=O)NCC(Cc2cccc(F)c2)N2CCCCC2=O)no1` (stereo unspecified) was tested, and the INHIBITION was 34.9%.
Compound `CN(C)c1ncc(-c2ccc(NC(=O)[C@@H]3CCCCN3)cc2)cn1` has an INHIBITION of 1.11%.
`Cc1cc(=O)n(CC(=O)NC(C)C)c(Nc2ccc(F)c(C)c2)n1` was tested, and the INHIBITION was 64.2%.
Compound `COCCN1CCC2(CC1)CC(NC(=O)C(C)C)c1ccccc1O2` (stereo unspecified) has an INHIBITION of 55.5%.
Compound `O=C(C1CCOCC1)N1C[C@H]2CCC[C@@]2(COc2cccnc2)C1` has an INHIBITION of 23.6%.
For `O=C1NC2(CCN(C(=O)CN3CCOCC3)CC2)Nc2ccc(Cl)cc21`, the INHIBITION was 23.75%.
With `Cc1noc(C(C)N2CCC(c3nc4ccccc4[nH]3)CC2)n1` (stereo unspecified) the INHIBITION was 35.4%.
`COCCN1C[C@H](OCc2csc(C)n2)[C@H]2COC[C@H]21` showed an INHIBITION of -41.4%.
With `CCOc1ccc(S(=O)(=O)N(C)Cc2cnn(CC)c2)cc1` the INHIBITION was 55.7%.
Compound `COc1cccc(C2CC(=O)Nc3nc(N)sc32)c1OC` (stereo unspecified) has an INHIBITION of 5.53%.
For `CC(C)c1ccc(OCCNC(=O)c2ccoc2)cc1`, the INHIBITION was 87.1%.
With `N[C@H]1CN(C(=O)c2ccc3[nH]c(=O)c(=O)[nH]c3c2)C[C@@H]1c1ccccc1` the INHIBITION was 34.1%.
For `O=S(=O)(c1cc(F)ccc1F)N1CCCC1c1ccncc1` (stereo unspecified), the INHIBITION was 19.3%.
Work on `CC(=O)N(Cc1noc(C2CC2)n1)C1CCN(CC(=O)NC2CC2)C1` (stereo unspecified) yielded an INHIBITION of -11.9%.
`CCn1cnnc1C1CCN(C(=O)c2cccc(OC)c2OC)CC1` was tested, and the INHIBITION was 22.3%.
`CC(=O)N[C@@H]1Cc2ccccc2[C@H]1Nc1cc(C2CC2)ncn1` gave an INHIBITION of 35%.
`CNCC(=O)N1CCCC(c2nccnc2Oc2cccc(F)c2)C1` (stereo unspecified) was tested, and the INHIBITION was 49.5%.
In the case of `COc1ccccc1CC(=O)NS(=O)(=O)c1ccc(NC(C)=O)cc1`, the INHIBITION is reported as -14%.
Work on `CSCCC(NC(N)=O)C(=O)NCc1cnn(-c2ccccc2)c1` (stereo unspecified) yielded an INHIBITION of 29.8%.
In the case of `O=C1CNc2ncnc(N3CCN(Cc4ccccc4)CC3)c2N1`, the INHIBITION is reported as 30%.
`O=C([C@H]1C[C@H]2CN(c3ncc(F)cn3)C[C@@H]1O2)N1CCOCC1` was tested, and the INHIBITION was 17.7%.
`COc1cccc(OCc2cc(C(=O)NC[C@@H]3CCCN3)n[nH]2)c1` was tested, and the INHIBITION was 14.9%.
For `CC(=O)NC[C@]1(O)CCN(C(=O)c2ccc3c(c2)OCO3)C[C@H]1O`, the INHIBITION was 59%.
Compound `CSC(C)(C)CNC(=O)NC(c1nnc2n1CCC2)C(C)C` (stereo unspecified) has an INHIBITION of 21.5%.
`CN(C)S(=O)(=O)N1CCCC(c2nccnc2-c2cccc(Cl)c2)C1` (stereo unspecified) showed an INHIBITION of 5.37%.
